The results in this text go back to PubChem BioAssay (NCI).

Values joined by “and” are separate entries in the source; they are usually repeats but may differ in a detail not shown here. Equal values may be shown once. The panel holds about 83,000 compounds, 20% with a hit somewhere; the sample as a whole holds those more often.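 In brief: 96-well plates, 48 h treatment, single concentration, percent growth endpoint.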 Values without a mark were called inactive. Active and inactive are the calls of the source. How the source made its calls: active means growth percent below 10; inactive means the rest.

This test concerns MDA-MB-468 breast. Nature of the test: NCI-60 one-dose screen, 48 h (100 = growth as untreated, 0 = no growth, -100 = all killed). The note with it: 10 µM unless noted.
In the case of `Clc1ccc(-c2nc(-c3cccs3)cn3ccnc23)cc1`, the growth was -11.1% (active). To `CCOC(=O)Cc1cc(Br)c(OCc2ccccc2)c(Br)c1` belongs 110%; to `O=C1OC(c2ccccc2)=N/C1=C\c1ccccc1`, 92.4%; to `Cc1cc(=O)[nH]n1-c1cc(Cl)ccc1N`, 110%. As to `C=CCn1c(SCC(=O)Nc2ccc(C(=O)/C=C/c3ccc(Cl)cc3)cc2)nnc1-c1ccc(Cl)c(Cl)c1`, the growth is 81.5%. Then `CC(C)(C)c1ccc(-c2nnc(-c3nc4ccccc4nc3Cl)o2)cc1`, with 7.12% (active); and `O=C(O)c1cn(C2CC2)c2cc(N3CCN(Cc4nnc(Nc5ccccc5)o4)CC3)c(F)cc2c1=O`, with 114%; and `O=C(c1ccc(Cl)cc1)C1[C@H](c2ccc(Cl)cc2)[C@@H](c2ccccc2)NC12C(=O)Nc1ccc(Br)cc12` (stereo not given in full), with 45.8%. Then `Nc1c(C(=O)c2ccccc2)sc2nc(-c3cccs3)cc(-c3cccs3)c12`, with 30.8%; and `COc1cc(/C=N/NC(=O)c2cnn3c2NC(c2ccccc2)C3)cc(OC)c1OC` (stereo not given), with 62.8%; and `CCCC(=O)c1cc(C)ccc1OC`, with 113%. In the case of `COc1cc2oc(-c3cccc(C(=O)Nc4ccccc4)c3)cc(=O)c2c(O)c1OC`, the growth was 69.4%. To `Cc1ccc(NC(=O)c2sc3nc(C)c(C(O)c4ccccc4)cc3c2N)cc1` (stereo not given) belongs 18.6%. Then `Cc1ccccc1Nc1n[nH]c(Cc2ccccc2)n1`, with 104%; and `OCCNc1nc(NCCO)nc(Nc2ccc(C3=NN(c4cc(Cl)cc(Cl)c4)C(c4ccc(Cl)cc4)C3)cc2)n1` (stereo not given), with -5.79% (active). Then `N#CCNc1ccc(C(=O)O)cc1`, with 92.8%; and `O=C(O)/C=C\C(=O)Nc1ccc2c(c1)Cc1cc(F)ccc1-2`, with 109%. `COC1/C=C/OC2(C)Oc3c(C)c(O)c4c(O)c(c(/C=N/Nc5ccc([N+](=O)[O-])cc5[N+](=O)[O-])c(O)c4c3C2=O)NC(=O)C(C)=C/C=C/C(C)C(O)C(C)C(O)C(C)C(OC(C)=O)C1C` (stereo not given): the growth was -54.5% (active).

Turning to `O=C(O)c1cccc([N+](=O)[O-])c1O`, the growth was 102%. To `O=S(=O)(NCCNc1cc(-c2c(-c3cccc(O)c3)nc3sccn23)ccn1)c1ccc(Cl)cc1` belongs 51.5%.

With `CC1(C(=O)O)CCC(N)(C(=O)O)C1(C)C` (stereo not given), the growth was 115%.

With `Cc1c(C(=O)Nc2nc3ccccc3[nH]2)cnn1-c1ccccn1`, the growth was 112%.

With `COC(=O)[C@]12CC[C@@H](C)[C@H](C)[C@@H]1C1=CC[C@@H]3[C@@]4(C)C(C=O)=C[C@@](C)(COC(C)=O)C4=CC[C@@]3(C)[C@]1(C)CC2`, the growth was -3.02% (active). To `O=C(O)C1CN(c2cccc(Cl)c2)N(c2cccc(Cl)c2)C1=O` (stereo not given) belongs 78.7%; to `N=C(N)N1CCc2ccccc2C1`, 41% and 107%; to `C=C(C)[C@@H]1CC[C@]2(C)[C@H](CC=C3[C@@H]4CC(C)(C)CC[C@]4(C(=O)OC)CC[C@]32C)[C@@]1(C)CC/C(N)=N/O`, -13% (active). Then `COc1ccc2cnc(N)c(C#Cc3cc(C(=O)Nc4ccc(CN5CCN(C)CC5)c(C(F)(F)F)c4)cnc3C)c2c1`, with 91.2%. Then `CCCCNNC(=O)c1ccc(-c2cccc(F)c2F)cc1`, with -4.26% (active); and `O=c1ccc(=O)n(-c2nc(-c3ccc([N+](=O)[O-])cc3)cs2)[nH]1`, with 99.3%. Regarding `NC1CCC(Nc2nc(NCc3ccc(-c4ccccc4O)nc3)c3ncn(C4CCCC4)c3n2)CC1` (stereo not given), the growth was -73.7% (active). In the case of `CCOC(=O)C1CCN(S(=O)(=O)/N=C2/NC(=O)NC2=C(Cl)Cl)CC1`, the growth was -22.2% (active).

With `O=C(Cc1ccc(/C=C/C(=O)c2ncc[nH]2)cc1)Nc1cc(F)c(F)c(F)c1`, the growth is 8.95% (active).

Regarding `N#Cc1c(N)[nH]c(S)c1C#N`, the growth is 103%. Turning to `O=C(c1ccccc1)C1CCC1`, the growth is 110%. Then `O=S(=O)(NC1c2ccccc2Oc2ccccc21)c1ccccc1`, with 87.6%; and `CC(C)(C)OC(=O)N1CC(Cn2cc(C(F)(F)F)c3c(Cl)ncnc32)C1`, with -46.8% (active). Then `Cn1cc(-c2cnn3c(N)c(Br)c([C@@H]4CCCNC4)nc23)cn1`, with 67.5%; and `CC(C)(C)OC(=O)N1CCN(CCn2cc(C(F)(F)F)c3c(Cl)ncnc32)CC1`, with 19.4%.

`CCOC(=O)C1=C(C)c2ccc(OC)c(OC)c2C1`: the growth is 99.4%. To `Clc1ccc(C2=Nc3cccc4cccc(c34)N2)cc1Cl` belongs -43.8% (active).
